PubChem BioAssay (Tox21)
Results filed as inconclusive are left out. Where a call stands in place of a potency, no number is given. Calls of active or inactive are those of the source. Unless noted, the call rests on the fitted dose curve. Positions of bridges follow the written chain, without caps; N, C: chain ends. Residues, ends and D or L forms follow the SMILES beside them.

System: not listed separately
Experiment: qHTS assay to identify small molecule antagonists of the thyroid receptor (TR) signaling pathway (AID 743065; active means well fitted inhibition curve with a large enough effect in the repeat runs; further: nearly all actives have a fitted effect of over 55% in size; further: potency means the concentration at half of the fitted maximal effect)
Conditions: GH3.TRE-Luc, T3-stimulated luciferase inhibition, 23.5 h; series mostly up to 70.3 µM
Summary of the method: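 GH3.TRE-Luc rat pituitary cells carrying two TR response elements driving luciferase were plated for 4 h, given compound plus 1 nM T3 (final), and incubated 23.5 h at 37 C. ONE-Glo luminescence measured reporter inhibition; CellTiter-Fluor fluorescence tracked cytotoxicity.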

Row | SMILES | Potency
1 | CC(CCc1ccc(O)cc1)NCC(O)c1ccc(O)cc1 (centres undefined) | inactive
2 | CC(=O)O[C@]1(C(C)=O)CC[C@H]2[C@@H]3CCC4=CC(=O)CC[C@]4(C)[C@@]3(F)[C@@H](O)C[C@@]21C | inactive
3 | NCCCC[C@H](NC(=O)[C@@H]1CCCN1C(=O)[C@@H]1CSSC[C@H](NC(=O)CNC(=O)CNC(=O)CN)C(=O)N[C@@H](Cc2ccc(O)cc2)C(=O)N[C@@H](Cc2ccccc2)C(=O)N[C@@H](CCC(N)=O)C(=O)N[C@@H](CC(N)=O)C(=O)N1)C(=O)NCC(N)=O (H-GGGCYFQNCPKG-NH2; disulfide 4-9) | inactive
4 | N#CC(c1ccc(Cl)cc1)c1c(Cl)cc(-n2ncc(=O)[nH]c2=O)cc1Cl (centres undefined) | 3.76 µM (active)
5 | CC(C(=O)O)c1ccc(N2Cc3ccccc3C2=O)cc1 (centres undefined) | 7.5 µM (active)
6 | C[C@H](/C=C/[C@H](C)C(C)(C)O)[C@H]1CC[C@H]2/C(=C/C=C3C[C@@H](O)C[C@H](O)C3)CCC[C@]12C | 16.8 µM (active)
7 | CC(C)(C)c1ccc(CN2CCN(C(c3ccccc3)c3ccc(Cl)cc3)CC2)cc1 (centres undefined) | 21.1 µM (active)

System: thyroid hormone receptor (rat, GH3 cells)
Experiment: qHTS assay to identify small molecule agonists of the thyroid receptor (TR) signaling pathway (AID 743066)
Conditions: GH3.TRE-Luc cells, TR agonist luciferase, 24 h; series mostly up to 83.9 µM

Row | SMILES | Potency
8 | COc1ccc(-c2noc(CC(=O)O)c2-c2ccc(OC)cc2)cc1 | inactive
9 | CN1c2cc(O)c(N=NC(N)=O)cc2CC1S(=O)(=O)O (centres undefined) | inactive
10 | CC(C)(C)NCC(O)c1ccc(O)c(CO)n1 (centres undefined) | inactive
11 | CCCCCCCCCCCCCCCCCCCCCC(=O)Nc1ccn([C@@H]2O[C@H](CO)[C@@H](O)[C@@H]2O)c(=O)n1 | inactive
12 | COc1ccc(CC2c3cc(OC)c(OC)cc3CC[N+]2(C)CCC(=O)OCCCCCOC(=O)CC[N+]2(C)CCc3cc(OC)c(OC)cc3C2Cc2ccc(OC)c(OC)c2)cc1OC (centres undefined) | inactive
13 | CO[C@H]1C[C@@H]2CC[C@@H](C)[C@@](O)(O2)C(=O)C(=O)N2CCCC[C@H]2C(=O)O[C@H]([C@H](C)C[C@@H]2CC[C@@H](OCCO)[C@H](OC)C2)CC(=O)[C@H](C)/C=C(\C)[C@@H](O)[C@@H](OC)C(=O)[C@H](C)C[C@H](C)/C=C/C=C/C=C/1C | inactive
14 | CC#CCC(C)[C@H](O)/C=C/[C@@H]1[C@H]2c3cccc(CCCC(=O)O)c3O[C@H]2C[C@H]1O (some centres undefined) | inactive
15 | CCC(=O)Oc1ccc2c(c1)CC[C@@H]1[C@@H]2CC[C@]2(C)[C@@H](OC(=O)CC)CC[C@@H]12 | inactive
16 | CCCCC(C)(O)C/C=C/[C@H]1[C@H](O)CC(=O)[C@@H]1CCCCCCC(=O)OC (some centres undefined) | inactive
17 | CN1CCN2c3ncccc3Cc3ccccc3C2C1 (centres undefined) | inactive
18 | O=C(O)CN(CC(=O)O)CC1=CC2C(=CC1=O)Oc1cc(O)c(CN(CC(=O)O)CC(=O)O)cc1C21OC(=O)c2ccccc21 (centres undefined) | inactive
19 | C/C1=C2N=C(/C=C3N=C(/C(C)=C4\[N-]C(C(CC(N)=O)C4(C)CCC(=O)NCC(C)OP(=O)([O-])OC4C(CO)OC(n5cnc6cc(C)c(C)cc65)C4O)C4(C)N=C1C(CCC(N)=O)C4(C)CC(N)=O)C(CCC(N)=O)C\3(C)C)C(CCC(N)=O)C/2(C)CC(N)=O.[CH3-].[Co+3] (centres undefined) | inactive
20 | CCOc1ccc(N=Nc2ccc(N)cc2N)cc1 | inactive
21 | CCCCCCCCCCCCCCCCCC(=O)OCC(C)O (centres undefined) | inactive
22 | O=P(O)(O)C(Sc1ccc(Cl)cc1)P(=O)(O)O | inactive
23 | C/C1=C2N=C(/C=C3N=C(/C(C)=C4\[N-][C@@](C)([C@@H]5N=C1[C@](C)(CCC(=O)NCC(C)OP(=O)(O)O[C@H]1[C@@H](O)[C@@H](n6cnc7cc(C)c(C)cc76)O[C@@H]1CO)[C@H]5CC(N)=O)[C@@](C)(CC(N)=O)[C@@H]4CCC(N)=O)[C@@](C)(CC(N)=O)[C@@H]\3CCC(N)=O)C(C)(C)[C@@H]/2CCC(N)=O.CC(=O)O.[Co] (some centres undefined) | inactive
24 | CC(=O)Nc1c(I)c(C(=O)O)c(I)c(N(C)C(C)=O)c1I | inactive
25 | CC(=O)Oc1cccc(C(=O)O)c1OC(C)=O | inactive
26 | CC(C)NCC(O)COc1ccccc1-n1cccc1 (centres undefined) | inactive
27 | CC(CC(c1ccccc1)c1ccccc1)NC(C)(C)C (centres undefined) | inactive
28 | O=[n+]1ccn([O-])c2ccccc21 | inactive
29 | CC(/C=C/C=C(\C)C(=O)O[C@@H]1O[C@H](CO[C@@H]2O[C@H](CO)[C@@H](O)[C@H](O)[C@H]2O)[C@@H](O)[C@H](O)[C@H]1O)=C\C=C\C=C(C)\C=C\C=C(/C)C(=O)O[C@@H]1O[C@H](CO[C@@H]2O[C@H](CO)[C@@H](O)[C@H](O)[C@H]2O)[C@@H](O)[C@H](O)[C@H]1O | inactive
